The values that follow come from PubChem BioAssay (NCI).

Where “and” joins values, the source holds several entries; their conditions need not be identical. Equal entries are not always repeated. About 79,000 compounds went through this panel and 15% of them were active in at least one assay; those are over-represented in the sample as a whole. Some structures have more than one record in an assay (separate samples or runs), and their calls can disagree. Calls of active or inactive are those of the source. Rule as the data show it: active = growth inhibition above about 70%; inactive = the rest.

The nature of experiment [1]: NCI Yeast Anticancer Drug Screen. Data for the rad50 strain (AID 155).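 Also: 0% = growth of vehicle-only cultures of the same strain.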 As to conditions: S. cerevisiae rad50 strain growth inhibition, stronger effect = higher value. Put shortly:
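Genetically altered yeast (DNA repair pathway); compound treatment; growth inhibition vs vehicle ctrl.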

The nature of experiment [2]: NCI Yeast Anticancer Drug Screen. Data for the mec2-1 strain (AID 157). Particulars: S. cerevisiae mec2-1 strain, stronger effect = higher value. The gist of the method: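 Compounds were applied to mec2-1 yeast cells. Their growth was then compared with that of vehicle-treated cultures to give growth inhibition.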
Experiment [3] in a line: NCI Yeast Anticancer Drug Screen. Data for the sgs1 mgt1 strain (AID 161).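 Also: 0% = growth of cultures given vehicle only.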 Particulars: S. cerevisiae sgs1 mgt1 strain, stronger effect = higher value. The gist of the method:
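This yeast growth screen uses a strain with defined DNA-repair lesions; compound-treated growth is compared with vehicle-treated growth.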

Experiment [4] in a line: NCI Yeast Anticancer Drug Screen. Data for the cln2 rad14 strain (AID 165).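 Also: 0% = growth equal to vehicle treated cultures.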 Particulars: S. cerevisiae cln2 rad14 strain, stronger effect = higher value. The gist of the method:
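Strain: cln2 rad14 yeast, altered in cell cycle control and DNA damage repair. Read-out: growth inhibition vs vehicle.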

A short description of experiment [5]: NCI Yeast Anticancer Drug Screen. Data for the bub3 strain (AID 167). Particulars: S. cerevisiae bub3 mutant strain, stronger effect = higher value. The gist of the method: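 Yeast carrying a defined mutation is treated with each compound, and growth is compared with that of vehicle-exposed cells to give inhibition.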
Experiment [6] in a line: NCI Yeast Anticancer Drug Screen. Data for the mlh1 rad18 strain (AID 175). As to conditions: S. cerevisiae mlh1 rad18 strain growth inhibition, stronger effect = higher value. Put shortly:
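A repair-deficient yeast strain is exposed to test compound, and growth is scored relative to vehicle-treated controls.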

Where [7] appears, read: at 5.0 µM (retest, dose inferred, filed as 0.5).
[8] abbreviates: at 50.0 µM (retest, dose inferred, filed as 5.0).

Take `O=S(c1cc(Br)ccc1O)c1cc(Br)ccc1O`: the growth inhibition was 31% (inactive) in experiment [1] (setting [7]); 99% (active) in experiment [1] (setting [8]); 99.3% (active) in experiment [1] (at 50.0 µM); 49% (inactive) in experiment [2] (setting [7]); 100% (active) in experiment [2] (setting [8]); 99.7% (active) in experiment [2] (at 50.0 µM). The growth inhibition in experiment [3] (setting [7]) was 69% (inactive); in experiment [3] (setting [8]) it was 99% (active); in experiment [3] (at 50.0 µM), 99% (active); in experiment [4] (setting [7]), 39% (inactive); in experiment [4] (setting [8]), 99% (active); in experiment [4] (at 50.0 µM), 99.3% (active). In addition, the growth inhibition in experiment [5] (setting [7]) is 23% (inactive); in experiment [5] (setting [8]), 99% (active); in experiment [5] (at 50.0 µM) it was 99.3% (active); in experiment [6] (setting [7]) it was 80% (active); in experiment [6] (setting [8]) it was 100% (active); in experiment [6] (at 50.0 µM), 99.5% (active).
As for `COC(=O)C1=COC(C)C2C[n+]3ccc4c([nH]c5ccccc54)c3CC12` (stereo not given), the growth inhibition was 23% (inactive) in experiment [1] (setting [7]); 25% (inactive) in experiment [1] (setting [8]); -11.6% (inactive) and 6.35% (inactive) in experiment [1] (at 50.0 µM); 22% (inactive) in experiment [2] (setting [7]); 25% (inactive) in experiment [2] (setting [8]); -34% (inactive) and 31.9% (inactive) in experiment [2] (at 50.0 µM). In addition, the growth inhibition is 17% (inactive) in experiment [3] (setting [7]); 38% (inactive) in experiment [3] (setting [8]); -11.2% (inactive) and 17.6% (inactive) in experiment [3] (at 50.0 µM); 21% (inactive) in experiment [4] (setting [7]); 30% (inactive) in experiment [4] (setting [8]); -8.3% (inactive) and -15.8% (inactive) in experiment [4] (at 50.0 µM). Moreover, the growth inhibition is 22% (inactive) in experiment [5] (setting [7]); 35% (inactive) in experiment [5] (setting [8]); -31.1% (inactive) and 38.2% (inactive) in experiment [5] (at 50.0 µM); 23% (inactive) in experiment [6] (setting [7]); 39% (inactive) in experiment [6] (setting [8]); -18.1% (inactive) and 43.3% (inactive) in experiment [6] (at 50.0 µM).
Regarding `CC(=O)OCC1OC(n2c(=S)n(-c3ccccc3)c(=O)c3ccccc32)C(OC(C)=O)C(OC(C)=O)C1OC(C)=O` (stereo not given), the growth inhibition in experiment [1] (setting [7]) was 27% (inactive); in experiment [1] (setting [8]), 27% (inactive); in experiment [1] (at 50.0 µM), 8.65% (inactive) and -2.35% (inactive); in experiment [2] (setting [7]), 14% (inactive); in experiment [2] (setting [8]) it was 14% (inactive); in experiment [2] (at 50.0 µM) it was -27.1% (inactive) and 5.4% (inactive). Further, the growth inhibition was 11% (inactive) in experiment [3] (setting [7]); 11% (inactive) in experiment [3] (setting [8]); 6.3% (inactive) and -28.1% (inactive) in experiment [3] (at 50.0 µM); 17% (inactive) in experiment [4] (setting [7]); 17% (inactive) in experiment [4] (setting [8]); 9.15% (inactive) and -3.95% (inactive) in experiment [4] (at 50.0 µM). In addition, the growth inhibition is 6% (inactive) in experiment [5] (setting [7]); 6% (inactive) in experiment [5] (setting [8]); 58.9% (inactive) and -30.1% (inactive) in experiment [5] (at 50.0 µM); 7% (inactive) in experiment [6] (setting [7]); 7% (inactive) in experiment [6] (setting [8]); 12.2% (inactive) and -0.5% (inactive) in experiment [6] (at 50.0 µM).
On to `O=Cc1cc(Br)ccc1O`, for which the growth inhibition in experiment [1] (setting [7]) is 21% (inactive) and 9% (inactive); in experiment [1] (setting [8]), 97% (active) and 85% (active); in experiment [1] (at 50.0 µM), 88.7% (active) and 95.2% (active); in experiment [2] (setting [7]), 7% (inactive) and 4% (inactive); in experiment [2] (setting [8]), 73% (active) and 77% (active); in experiment [2] (at 50.0 µM), 92.5% (active) and 98% (active). Besides, the growth inhibition is 10% (inactive) and 4% (inactive) in experiment [3] (setting [7]); 73% (active) and 68% (inactive) in experiment [3] (setting [8]); 95.9% (active) and 96.3% (active) in experiment [3] (at 50.0 µM); 8% (inactive) and -3% (inactive) in experiment [4] (setting [7]); 61% (inactive) and 30% (inactive) in experiment [4] (setting [8]); 48.2% (inactive) and 69% (inactive) in experiment [4] (at 50.0 µM). Also, the growth inhibition in experiment [5] (setting [7]) is 6% (inactive) and -4% (inactive); in experiment [5] (setting [8]), 97% (active) and 88% (active); in experiment [5] (at 50.0 µM) it was 91.7% (active) and 97.5% (active); in experiment [6] (setting [7]) it was 17% (inactive) and 11% (inactive); in experiment [6] (setting [8]), 94% (active) and 93% (active); in experiment [6] (at 50.0 µM) it was 97% (active) and 99% (active).
Consider `CC1(c2ccccc2)c2ccccc2N(c2ccccc2)C(=O)C1O` (stereo not given), for which the growth inhibition in experiment [1] (setting [7]) is 98% (active); in experiment [1] (setting [8]), 100% (active); in experiment [1] (at 50.0 µM), -2.35% (inactive) and 99.5% (active); in experiment [2] (setting [7]), 98% (active); in experiment [2] (setting [8]), 100% (active); in experiment [2] (at 50.0 µM), 7.75% (inactive) and 99.7% (active). The growth inhibition is 97% (active) in experiment [3] (setting [7]); 99% (active) in experiment [3] (setting [8]); 8.35% (inactive) and 99.6% (active) in experiment [3] (at 50.0 µM); 96% (active) in experiment [4] (setting [7]); 99% (active) in experiment [4] (setting [8]); 1.8% (inactive) and 99.2% (active) in experiment [4] (at 50.0 µM). The growth inhibition was 97% (active) in experiment [5] (setting [7]); 99% (active) in experiment [5] (setting [8]); -0.35% (inactive) and 99.7% (active) in experiment [5] (at 50.0 µM); 98% (active) in experiment [6] (setting [7]); 99% (active) in experiment [6] (setting [8]); 10.2% (inactive) and 99.4% (active) in experiment [6] (at 50.0 µM).
